# PubChem BioAssay AID485318 (Broad Institute, 2010)
# Out of some 1,400 compounds screened, fewer than 10 were called active. The list is a sample of the results. Values without a mark were called inactive.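 The calls were made as follows: active = fluorescence-lowering compounds whose fitted half-maximal concentration is at or below ten times the highest valid dose tested; inconclusive = flat curve at 30 to 70% inhibition, or poor fit; inactive = the rest.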
# Molecular target: Histone deacetylase 3 (Homo sapiens) (UniProt O15379)
# Experiment: inhibition of human HDAC3 enzymatic activity – biochemical, fluorescence, cherry-picked samples, counter-screen for JMJD2C/GASC1 demethylase inhibitor project, dose response (AID 485318);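 also: enzyme preincubated with compound before substrate and trypsin were added; 0% = neutral control wells and -100% = SAHA positive control wells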
# Details: recombinant HDAC3, fluorogenic peptide/trypsin coupled; series mostly up to 12 µM; activity change, negative = inhibition: at the top concentration
# Histone deacetylase 3 (Homo sapiens), sequence (O15379 whole entry, looked up): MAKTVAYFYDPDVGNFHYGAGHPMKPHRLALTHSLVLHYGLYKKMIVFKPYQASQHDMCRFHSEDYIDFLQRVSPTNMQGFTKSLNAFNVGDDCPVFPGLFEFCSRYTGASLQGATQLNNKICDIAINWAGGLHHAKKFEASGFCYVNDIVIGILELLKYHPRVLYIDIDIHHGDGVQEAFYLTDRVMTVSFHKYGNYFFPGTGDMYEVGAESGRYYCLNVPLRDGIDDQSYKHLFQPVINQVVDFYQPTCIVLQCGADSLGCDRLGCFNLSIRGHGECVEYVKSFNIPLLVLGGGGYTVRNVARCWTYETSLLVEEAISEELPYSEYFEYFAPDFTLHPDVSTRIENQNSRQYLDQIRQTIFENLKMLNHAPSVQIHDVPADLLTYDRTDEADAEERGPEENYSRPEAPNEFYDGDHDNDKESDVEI
row,SMILES,"activity change, negative = inhibition [%]"
1,CC1=C(C(=O)OC(C)C)C(c2ccccc2)NC(=S)N1C (stereo not given),-0.136
2,COc1ccccc1N1CCN(c2nc3c(C)cccn3c(=O)c2C=O)CC1,0.107
3,O=c1c2ccccc2nc2c3ccccc3c(NCc3ccco3)nn12,0.625
4,O=C(NCC(c1ccco1)N1CCN(c2ccc(F)cc2)CC1)OCc1ccccc1 (stereo not given),0.174
5,CC(C)(C)NC(=O)CSc1nc2cccnc2n1C1CCCCC1,0.349
6,C/C(=N\Nc1nc(C(=O)O)cs1)c1ccccc1,-0.586
7,CN1CCN(Cc2c(C#N)c3ccccc3n2C)CC1,-0.48
8,CN(C)CCCNC1=CC(=O)OC12CCCCC2,-0.144
9,Nn1cc(-c2ccccc2)nc1SCC(=O)N1CCN(S(=O)(=O)c2ccc3ccccc3c2)CC1,-0.203
10,CCN(CC)C(=O)C1c2ccccc2Oc2ccccc21,-0.357
11,CCCn1nnnc1SCC(=O)NCc1ccc2c(c1)OCO2,0.24
12,Cc1noc(C)c1COc1ccc(C(=O)OC(C)C(=O)Nc2ccc(N3CCOCC3)cc2)cc1 (stereo not given),0.0949
13,CCNC(=O)c1ccc2c(c1)S(=O)(=O)c1ccccc1C2=O,0.35
14,Cc1ccccc1N=C1N=C(N)c2ccccc21,1.05
15,COc1cccc(C(c2nnnn2CCc2ccccc2)N2CCN(c3ccccc3)CC2)c1OC (stereo not given),-0.0474
16,O=C(O)c1ccc2cc(-c3ccccc3)[nH]c2c1,-0.104
17,Cc1cc(N(C)C)cc(C)[n+]1[O-],1.03
18,CC(=O)Oc1ccc(NC(=O)Cc2ccccc2)c(C(=O)O)c1,0.179
19,CCN(C[C@H]1N[C@@](Cc2ccccc2)(C(=O)OC)[C@H]2C(=O)N(C)C(=O)[C@@H]12)S(=O)(=O)c1ccccc1,-0.222
20,Cn1c(=O)n(C)c2cc(S(=O)(=O)N3CCOCC3)ccc21,1.24
21,Cc1ccc(NC2=NCC(=O)N2Cc2ccc3c(c2)OCO3)c(C)c1,0.52
22,CC1(C)CC2(CC(C)(C)N1)OC(=O)N1CCc3ccccc3C12C (stereo not given),0.0279
23,CCCN(C(=O)Cc1ccc(S(=O)(=O)N2CCOCC2)s1)c1c(N)n(Cc2ccccc2)c(=O)[nH]c1=O,-0.39
24,CC(=O)Nc1cc2c(cc1NC(=O)Cn1nc(-c3ccccc3)ccc1=O)OCCO2,-0.351
25,CCOc1ccccc1N(CC(=O)O)S(=O)(=O)c1ccc(C)cc1,0.686

row,SMILES,"activity change, negative = inhibition [%]"
1,COc1ccc(/C=C2/CC/C(=C\c3ccc(OC)c(OC)c3OC)C2=O)c(OC)c1OC,0.948
2,COc1cc(NS(=O)(=O)c2ccc(NC(=O)c3ccc(C)o3)cc2)nc(OC)n1,0.178
3,C[C@@H]1CN([C@H](C)CO)C(=O)c2cc(NC(=O)Cc3ccccc3)ccc2O[C@H]1CN(C)Cc1ccc(Oc2ccccc2)cc1,0.213
4,CCOc1ccc(N2C(=O)CC(N(O)c3ccccc3)C2=O)cc1 (stereo not given),0.801
5,CC1CN(Cc2c(O)ccc3c2oc(=O)c2ccccc23)CC(C)O1 (stereo not given),-0.481
6,COc1cc2c(cc1OC)C1=C(C#N)COCN1CC2,-0.477
7,CCNC(=S)NNC(=O)c1csc2c1CCC(C)C2 (stereo not given),0.337
8,O=C(CN1C(=O)NC2(CCCC2)C1=O)Nc1nc(-c2ccccc2)cs1,-0.418
9,CC1CCCC(NC(=O)COC(=O)c2ccc(N(C)C)cc2)C1C (stereo not given),0.088
10,COc1ccc(C(=O)NCc2nnc(SCC(=O)N3CCc4ccccc43)o2)cc1OC,-0.675
11,O=C(c1ccncc1)N1N=C(C2CCCCC2)CC1(O)C(F)(F)F (stereo not given),0.32
12,CSc1nnnn1CCn1nnnc1SC,-0.14
13,CS(=O)(=O)NC1c2cccc3cccc(c23)C1Sc1nncn1/N=C/c1ccco1 (stereo not given),0.4
14,N#Cc1ccc(OCC(=O)N2CCN(S(=O)(=O)c3cccs3)CC2)cc1,0.818
15,Cc1cc(C)n2nc(C(=O)N3CCCC(Nc4ccc(F)c(F)c4)C3)cc2n1 (stereo not given),0.457
16,C=CCn1cnc2scc(-c3ccc(C)cc3)c2c1=O,0.314
17,CCCCCNc1nc(-c2ccccc2)nc(-n2ccnc2)n1,-0.269
18,CC(=O)C1=C(c2ccccc2)N(C(C)=O)n2c(C)nnc2S1,-0.262
19,CC1=C(C(=O)OCC2CCCO2)C(c2ccccc2OC(C)C)C2=C(CC(c3ccco3)CC2=O)N1 (stereo not given),-0.466
20,Cc1occc1-c1nnc(SCC(=O)Nc2ccccc2)n1C(C)c1ccccc1 (stereo not given),0.434
21,CCN(Cc1nc(-c2ccccc2)no1)C(=O)c1ccco1,-0.489
22,Cc1nnc(N2C(=O)C(=O)/C(=C(/O)c3ccc4c(c3)CC(C)O4)C2c2ccccc2F)s1 (stereo not given),0.641
23,CCC(C(=O)NCCCc1ccccc1)c1ccccc1 (stereo not given),0.435
24,COCCCNC(=O)C1CCN(C(=O)Nc2ccc(Cl)cc2)CC1,-0.45
25,COC(=O)[C@]1(C)N[C@H](CN(C)S(=O)(=O)c2ccc(F)cc2)[C@@H]2C(=O)N(C)C(=O)[C@@H]21,-0.842
